Pf growth 48h: Primary qHTS for delayed death inhibitors of the malarial parasite plastid, 48 hour incubation; 310,000 tested, 5.9% active; AID 504832, 2011; Potency, µM (doses to about 28.7 µM), for the others: at the highest dose activity change, negative = inhibition, actives largely listed as inhibitors; P. falciparum luciferase growth in erythrocytes, 48 h; further: on the % scale 0 is the no-effect control and ±100 the full control effect
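First compound was added to culture medium, then infected red cells at 0.1% parasitemia and 2% hematocrit (final). After incubation at 37 C under 5% CO2, luciferase detection reagent was dispensed and light output recorded.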
AMA1-RON2 inh: qHTS for Inhibitors of AMA1-RON; Towards Development of Antimalarial Drug Lead: Primary Screen; Plasmodium falciparum AMA1 (3D7) - RON2 peptide interaction; AlphaScreen AMA1-biotinylated RON2 peptide binding; Potency, µM (top dose mostly 58.2 µM), for the others: at the highest dose activity change, negative = inhibition, usual class: inhibitors; 360,000 tested, 0.2% active; AID 720542, 2013;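 further: 0% = vehicle wells and -100% = peptide control; nearly all actives have a fitted effect of over 45% in size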
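AMA1 (3D7) with his tag at 25 nM final met compounds first, then biotinylated RON2 peptide at 25 nM; detection used donor plus acceptor beads, 10 µg/mL apiece, read by AlphaScreen after 30 min at room temperature.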
NS1 function inh: qHTS Assay for Inhibitors of Influenza NS1 Protein Function; AID 2326, 2010; 270,000 tested, 0.4% active; Potency, µM (titrated, usually from 46.1 µM), for the others: at the top dose activity, positive = more growth; calls by dose curve; further: actives are rising curves; nearly all actives have a fitted effect of over 50% in size
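Compounds were scored for reversing the slow growth caused by influenza A NS1 in S. cerevisiae, measured by optical density at 600 nm. Assay medium contained 2% galactose at pH 6.0; NS1-free yeast of the same strain were the positive control.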
SARS PLpro yeast: qHTS of Yeast-based Assay for SARS-CoV PLP; S. cerevisiae expressing SARS-CoV PLpro, growth rescue; Potency, µM (titrated, usually from 32.9 µM), inactives show top-dose activity, positive = growth rescue, most hits filed as activators; 330,000 tested, 0.19% active; calls by dose curve; further: 0% is about no effect; nearly all actives have a fitted effect of over 55% in size
Pf growth 96h: Primary qHTS for delayed death inhibitors of the malarial parasite plastid, 96 hour incubation. P. falciparum luciferase reporter growth, 96 h. Potency, µM (highest dose often 28.7 µM), for the others: top-dose activity change, negative = inhibition, hits mostly inhibitors. 320,000 tested, 6.9% active; further: on the % scale 0 is the no-effect control and ±100 the full control effect
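Two-generation exposure (96 h) targets delayed-death phenotype. Reporter parasites carrying integrated firefly luciferase, in red cells at 2% hematocrit and 0.05% parasitemia final, kept at 37 C, 5% CO2; luminescence loss indicates inhibition.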
HCV inhibitor: qHTS Assay for Inhibitors of Hepatitis C Virus (HCV); Huh7.5.1 HCVcc-Cre infection, luciferase reporter, 44 h; AID 651820, 2012; Potency, µM (series often up to 41.8 µM), for inactives: at the top dose activity change, negative = inhibition, most hits filed as inhibitors; 340,000 tested, 3.4% active; further: on the % scale 0 is the no-effect control and ±100 the full control effect
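A cell-based infection assay in which seeded cells (1,000 per well) receive test compound after 4 h, are inoculated with HCVcc-Cre at approximately 0.5 moi, and are incubated 44 h before luminescence detection.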
* marks the source's active call; other numbers are inactive results; ? = inconclusive; . = not tested or not shown; [ ] = another dose, or the depositor's remark. The list is not random: actives were taken first. Their share in the collection is about 12%. Unless noted, the call rests on the fitted dose curve; in most records, active means well fitted curve in the direction sought with a large enough effect; inconclusive means small, poorly fitted or top-dose-only effect, or another doubt; inactive means no such curve, though single readings can be large; an effect the other way counts as inactive or inconclusive. Potency means the concentration at half of the fitted maximal effect.

SMILES | Pf growth 48h | AMA1-RON2 inh | NS1 function inh | SARS PLpro yeast | Pf growth 96h | HCV inhibitor
CC1CN(C(=O)CSc2nnc(-c3ccncc3)n2-c2ccccc2)CC(C)O1 (stereo not drawn) | 24% | 0% | 4% | 7% | 10µM* | 18%
[O-]C(=C(C(=S)Nc1cccc2ccccc12)[n+]1ccccc1)c1ccc2c(c1)OCCO2 | . | 3% | . | . | . | ?
CCC(NS(=O)(=O)c1ccc2c(c1)NC(=O)C(C)C(=O)N2)c1cccs1 (stereo not drawn) | 38% | 14% | 6% | -3% | 21% | 13%
CC(=O)Nc1ccc(C(=O)CSc2nnnn2C2CCCC2)cc1 | 7% | 0% | -5% | -1% | 7% | 24%
CCN1CCN(CC(=O)c2c(C)n(C)c3ccc(OC)cc23)CC1 | -13% | 1% | 2% | 8% | ? | -11%
Cc1c(C(=O)N(CCO)Cc2ccccc2)oc2c(F)cccc12 | 2% | -4% | -17% | -1% | ? | -20%
Cc1c(Cl)cc(C(C)(C)C)c(O)c1Cc1c(C)c(Cl)cc(C(C)(C)C)c1O | . | . | -19% | . | . | .
COc1ccc(S(=O)(=O)N2CCC3(CC2)OCCN3S(=O)(=O)c2c(C)cc(C)cc2C)cc1 | 1µM* | -25% | . | . | 0.83µM* | ?
Cc1cccc(C(=O)Nc2cc(S(=O)(=O)N3CCOCC3)ccc2N2CCCCC2)c1 | 7.4µM* | 6%[11.6 µM] | . | -3% | ? | ?
CC(=O)c1ccc(OCCCC(=O)OCC(=O)Nc2ccc3[nH]c(=O)[nH]c3c2)cc1 | 54% | 15% | . | -1% | 35% | -5%
CCc1cccc2c(C(=O)CSc3nnc(C4CC4)o3)c[nH]c12 | -24% | -1% | . | 0% | -26% | 5.6µM*
CCCNC(=O)Cc1c(C)oc2ccccc12 | 40% | 8% | 2% | -3% | -3% | 0%
O=C(c1cc(COc2ccc3ncccc3c2)on1)N1CCC(O)CC1 | 5% | 2% | -7% | -1% | 203% | 8.9µM*
Cc1cccc(NC(=O)c2cc(-c3cccnc3)nc3c(C)cccc23)n1 | 11% | 29% | 0% | -2% | 4.7µM* | ?
CC1=C(C(=O)Nc2ccc(CC(=O)NCc3ccccc3C)cc2)SCCO1 | 46% | -5% | -5% | -2% | ? | -13%
CC(=O)Nc1nc(-c2ccccc2)nc(C)c1C(C)=O | 21% | -1% | ? | 3% | 1.9µM* | 7%
CN(Cc1ccccc1F)c1ncnc2sccc12 | -2% | -3% | -6% | 4% | 8% | ?
COc1ccc(OCC(=O)Nc2ccc(C)c(S(=O)(=O)N(C)C)c2)cc1 | -10% | 0% | . | -1% | -21% | ?
O=C(Nc1ccc(S(=O)(=O)N2CCCC2)cc1)c1ccc(CN2CCOCC2)cc1 | ? | -2% | -25% | 1% | 24% | 6.3µM*
O=C(C1CC(=O)N(c2ccc3c(c2)OCCO3)C1)N1CCCC(C(F)(F)F)C1 (stereo not drawn) | 22% | -7% | . | -2% | 12% | 13%
COc1ccc(O)c(C(=O)c2cnc3onc(C)c3c2)c1 | ? | 1% | -9% | -1% | 9.3µM* | 14%
CSCc1ccc(C(=O)NC(C)c2cnn(-c3ccccn3)c2C)o1 (stereo not drawn) | -16% | 1% | -8% | 1% | ? | ?
O=C(C[n+]1cccc(CNC(=O)c2ccc(OC(F)F)cc2)c1)Nc1cccc(C(F)(F)F)c1 | 5.2µM* | -8%[11.6 µM] | 0% | -13% | ? | -7%
CN(C)c1ccc(/C=C/c2cccc[n+]2[O-])cc1 | 148% | -7% | -4% | 0% | 249% | 11%
O=C(CSc1nc2ccccc2[nH]1)Nc1ccccc1N1CCOCC1 | -29% | 6% | -1% | -2% | . | -23%
SMILES | Pf growth 48h | AMA1-RON2 inh | NS1 function inh | SARS PLpro yeast | Pf growth 96h | HCV inhibitor
Cc1c(OCC(=O)NC2CC(C)(C)NC(C)(C)C2)ccc2c1oc(=O)c1ccccc12 | 3.7µM* | -8% | -10% | 3% | 3.3µM* | 2µM*
Cc1cccc(Sc2ccc([N+](=O)[O-])cc2[N+](=O)[O-])n1 | ? | -19% | -3% | -14% | 8.3µM* | -27%
CCN1CCN(Cc2cc(Br)cc(Br)c2O)CC1 | 1.7µM* | 18% | ? | -6% | . | ?
Cc1ccc2oc(=O)c(/C=C(\O)c3sc(C)nc3C)nc2c1 | ? | 33% | 8% | 9% | 10µM* | 11%
COCCn1c(SCC(=O)Nc2cc(C)on2)nnc1-c1ccccc1 | 26% | -2% | 5% | -1% | ? | -5%
COc1cc(C(C)=O)ccc1OCC(=O)Nc1ccc(S(=O)(=O)N2CCCCC2)cc1 | . | -8% | . | . | . | .
O=C(Nc1cc(S(=O)(=O)N2CCCCC2)ccc1N1CCOCC1)c1ccc(C(F)(F)F)cc1 | 9.3µM* | 10% | . | 4% | 13µM* | -14%
O=S(=O)(c1cccc2nonc12)N1CCN(c2ccccc2F)CC1 | -10% | 7% | 1% | -1% | 26% | -19%
CCC/C=C(\CCC)C(NS(=O)(=O)c1cccc2cccnc12)c1ccc(C(=O)OC)cc1 (stereo not drawn) | ? | -1% | 6% | -24% | 13µM* | 4%[8.37 µM]
OCCC1CN(Cc2c(F)cccc2Cl)CCN1C1CCCC1 (stereo not drawn) | -5% | 1% | 1% | 0% | 13µM* | 0%
CCOc1ccc(C2=NNC(c3cccs3)=Nc3ccc(OC)cc32)cc1 | 12µM* | ? | ? | -32% | -31% | 8%
COc1ccccc1N1CCN(C2CCCN(C(=O)c3cc(C4CC4)on3)C2)CC1 (stereo not drawn) | -4% | -9% | 0% | 10% | 21% | -16%
Fc1cccc(CSc2ccc3nnc(-c4ccccn4)n3n2)c1 | ? | ? | -6% | 0% | 1.9µM* | -21%
O=C(CC1SC(N2CCOCC2)=NC1=O)Nc1ccc(Cl)c(C(F)(F)F)c1 (stereo not drawn) | . | 14% | . | -4% | . | -14%
Cc1nc(C(=O)N/N=C/c2[nH]ncc2Br)cs1 | 1.7µM* | 73% | -1% | -1% | 1.5µM* | -9%
c1ccc2c(c1)N1CCCN=C1N2CCN1CCCCC1 | ? | -8% | 7% | 0% | 11% | ?
CC(C)C(c1nnnn1C1CCCCC1)N1CCc2ccccc2C1 (stereo not drawn) | 15µM* | 0% | -14% | -3% | 8%[5.75 µM] | -15%
